We go through eight compounds from PubChem BioAssay.

One test concerns the target Albumin (Bos taurus) (UniProt P02769). Put plainly: bovine serum albumin binders on microarray, profiling panel, artefact control for SMM control protein annotation, biochemical, small-molecule microarray, Alexa647 label, 635/667 nm fluorescence (AID 1118).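 Also: score merges 667 nm emission intensity and signal-to-noise per printed compound spot.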 To be noted: BSA-A647 binding, fluorescence 635 nm, higher = more signal.
The nature of test [1]: small-molecule microarray binders of probe aXIP, primary screen, biochemical, NeuroSMM set, 635/667 nm fluorescence (AID 1119).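 Also: probe is the protein aXip251-270 applied at 1 µg/mL to compound-printed slides; binding of probe to printed compounds measured as 667 nm fluorescence plus signal to noise.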 Conditions: higher = more signal, called active from +8 up or from −8 down.
Test [2] in a line: small-molecule binders of probe aNOTCH3, primary screen, biochemical, small-molecule microarray, 635/667 nm fluorescence (AID 1120).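 Also: probe is a biotin-tagged antibody raised against NOTCH3 rather than NOTCH3 protein; score merges spot fluorescence near 667 nm with spot signal to noise.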 Conditions: higher = more signal.
A short description of test [3]: small-molecule binders of probe aNOTCH2, primary screen, biochemical, small-molecule microarray, 635/667 nm fluorescence (AID 1121).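 Also: score merges feature fluorescence read at 667 nm with its signal to noise.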 To be noted: higher = more signal.
In test [4] the target is Carbonic anhydrase 2 (Homo sapiens) (UniProt P00918). Put plainly: CAII small-molecule binders, profiling panel, biochemical, small-molecule microarray, Alexa647-labelled CAII (AID 1122). To be noted: CAII-A647 binding fluorescence, higher = more signal.
The nature of test [5]: COS7 lysate on small-molecule microarray, probe aHis, 635 nm (AID 1123).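 Also: z-score combines 667nm fluorescence intensity with signal-to-noise per printed compound spot.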 To be noted: COS7 cell lysate, fluorescence, higher = more signal.
The nature of test [6]: compound binding in COS7 lysate, probe aLAP1, primary screen, cell lysate, small-molecule microarray (AID 1124).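 Also: lysate comes from COS7 cells expressing LAP1 and is applied at 0.3 µg/mL; score merges spot fluorescence near 667 nm with signal-to-noise over triplicate slides.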 Conditions: probe aLAP1, fluorescence, higher = more signal.
The next test concerns Sam68 (KHDRBS1). Description: Sam68 small-molecule binders, primary screen, biochemical, small-molecule microarray, 635 nm fluorescence (AID 1125).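 Also: score merges 667 nm channel intensity with signal to noise over triplicate slides.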 To be noted: small-molecule microarray binding, higher = more signal.
The test system of test [7] is Chordin-like protein 2 (CHRDL2). Description: CHRDL2 small-molecule binders, primary screen, biochemical, small-molecule microarray, 635 nm fluorescence (AID 1126).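 Also: printed compound slides probed with Chrdl2 protein at 4 µg/mL for 1 h at 4 C; score merges 667 nm emission intensity with signal to noise over three replicate slides.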 To be noted: small-molecule microarray binding, fluorescence 635 nm; higher = more signal.
In test [8] the target is Concanavalin-A (Canavalia ensiformis) (UniProt P02866). Description: ConA small-molecule binders, primary screen, artefact control for SMM control protein annotation, biochemical, small-molecule microarray, Alexa647 label, 635 nm (AID 1127).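 Also: z combines 667 nm emission intensity with signal-to-noise across three replicate slides.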 Conditions: ConA-A647 binding fluorescence, higher = more signal.
Chain of Concanavalin-A (Canavalia ensiformis) (P02866 whole entry, looked up): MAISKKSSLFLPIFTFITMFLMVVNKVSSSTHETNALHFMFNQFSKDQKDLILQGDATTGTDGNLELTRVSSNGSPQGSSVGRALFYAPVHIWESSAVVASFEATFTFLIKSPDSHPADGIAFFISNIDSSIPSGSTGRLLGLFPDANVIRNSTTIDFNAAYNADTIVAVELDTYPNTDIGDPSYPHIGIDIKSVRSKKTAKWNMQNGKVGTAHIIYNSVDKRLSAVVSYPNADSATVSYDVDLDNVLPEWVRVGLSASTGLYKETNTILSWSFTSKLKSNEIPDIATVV
The nature of test [9]: anti-His antibody binders, primary screen, artefact control for SMM control protein annotation, biochemical, small-molecule microarray, 635 nm fluorescence (AID 1128).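 Also: score merges feature fluorescence with signal-to-noise for each printed compound spot.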 Conditions: anti-His Alexa647 antibody binding, higher = more signal.
Test [10] relates to Human papillomavirus type 1a E7 protein (residues 1-88). Put plainly: HPV1a E7 small-molecule binders, primary screen, biochemical, small-molecule microarray, residues 1-88, 635 nm (AID 1129). Conditions: small-molecule microarray binding, fluorescence 635 nm; higher = more signal.
The target in test [11] is Focal adhesion kinase 1 (Homo sapiens) (UniProt Q05397). Description: small-molecule microarray binders of FAK, primary screen, biochemical, 635/667 nm fluorescence, BSA, DTT (AID 1130).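 Also: composite of spot emission at 667 nm and signal to noise over triplicate slides.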 Conditions: PTK2 binding, 635 nm fluorescence, higher = more signal.
Chain of Focal adhesion kinase 1 (Homo sapiens) (Q05397 whole entry, looked up): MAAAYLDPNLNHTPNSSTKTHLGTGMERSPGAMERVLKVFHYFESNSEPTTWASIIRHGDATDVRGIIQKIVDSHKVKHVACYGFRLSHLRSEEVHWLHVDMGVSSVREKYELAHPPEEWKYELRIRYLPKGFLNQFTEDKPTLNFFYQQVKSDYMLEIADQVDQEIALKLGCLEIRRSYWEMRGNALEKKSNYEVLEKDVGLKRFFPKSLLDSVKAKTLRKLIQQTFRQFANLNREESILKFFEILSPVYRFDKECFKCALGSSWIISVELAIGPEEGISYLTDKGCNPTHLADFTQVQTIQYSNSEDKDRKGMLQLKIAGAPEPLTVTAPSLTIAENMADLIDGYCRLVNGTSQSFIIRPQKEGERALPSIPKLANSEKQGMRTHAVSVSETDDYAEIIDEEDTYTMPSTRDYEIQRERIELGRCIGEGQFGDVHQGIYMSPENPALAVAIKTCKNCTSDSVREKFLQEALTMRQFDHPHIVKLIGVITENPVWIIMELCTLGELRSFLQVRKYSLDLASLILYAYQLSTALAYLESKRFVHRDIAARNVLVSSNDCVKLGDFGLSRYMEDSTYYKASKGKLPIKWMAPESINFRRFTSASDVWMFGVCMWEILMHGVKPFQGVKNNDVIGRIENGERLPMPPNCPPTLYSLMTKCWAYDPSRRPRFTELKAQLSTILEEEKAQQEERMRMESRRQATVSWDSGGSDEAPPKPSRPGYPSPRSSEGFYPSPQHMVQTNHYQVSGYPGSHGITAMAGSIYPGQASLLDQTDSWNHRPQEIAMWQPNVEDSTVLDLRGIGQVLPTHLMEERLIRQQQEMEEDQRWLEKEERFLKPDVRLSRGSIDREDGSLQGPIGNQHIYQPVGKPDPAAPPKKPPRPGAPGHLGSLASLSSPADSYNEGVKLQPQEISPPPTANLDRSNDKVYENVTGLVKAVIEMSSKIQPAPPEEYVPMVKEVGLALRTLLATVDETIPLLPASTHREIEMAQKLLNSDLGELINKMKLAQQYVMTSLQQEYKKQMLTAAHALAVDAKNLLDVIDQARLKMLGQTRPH
Test [12] has as its system Fibrinogen (Alexa647-labelled). Description: fibrinogen binders on compound microarrays, profiling panel, artefact control for SMM control-protein annotation, biochemical, small-molecule microarray, 635/667 nm fluorescence (AID 1131).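 Also: z-score merges 667 nm fluorescence with per-spot signal-to-noise over triplicate slides.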 Conditions: fibrinogen-A647 binding fluorescence, higher = more signal.
Test [13] has as its target Follistatin (Homo sapiens) (UniProt P19883). Description: follistatin binders on small-molecule microarrays, primary screen, biochemical, small-molecule microarray, 635/667 nm fluorescence (AID 1132). Conditions: FST binding, 635 nm fluorescence, higher = more signal.
Test [14] addresses Fibroblast growth factor 2 (Homo sapiens) (UniProt P09038). Put plainly: FGF2 binders on small-molecule microarrays, primary screen, biochemical, small-molecule microarray, 635/667 nm fluorescence (AID 1133). Conditions: small-molecule microarray binding, FGF2, fluorescence 635/667; higher = more signal.
The nature of test [15]: mitochondrial membrane potential change in A549 cells, profiling panel, cell-based, JC-1 fluorescence, basal, 24 h, 100 nL (AID 1138).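 Also: A549 lung adenocarcinoma cells under basal conditions with no added stimulus; test concentration not given here.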 Conditions: higher = more signal.
Another test relates to Lefty1. Put plainly: Lefty1 binders on small-molecule microarrays, primary screen, biochemical, small-molecule microarray, 635/667 nm fluorescence (AID 1139). Conditions: small-molecule microarray binding, fluorescence 635/667; higher = more signal.
Test [16] relates to wheat germ agglutinin (Triticum aestivum), Alexa647-labelled. Description: wheat germ agglutinin binders on compound microarrays, profiling panel, artefact control for SMM control-protein annotation, biochemical, small-molecule microarray, 635/667 nm fluorescence (AID 1140).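 Also: score merges 667 nm feature emission with signal to noise over triplicate slides.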 To be noted: WGA-A647 binding, 635 nm fluorescence, higher = more signal.
Test [17] has as its target Luciferin 4-monooxygenase (Photinus pyralis) (UniProt P08659). Put plainly: firefly luciferase enzyme inhibitors, primary screen, biochemical, luminescence, purified enzyme, 2006 set (AID 1141).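 Also: cell-free assay with purified firefly luciferase at 100 ng per well in PBS; test concentration not given here.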 Conditions: SteadyGlo luminescence, 30 min, higher = more signal, called active from +8 up or from −8 down.

Active and inactive are the calls of the source.

Chain of Luciferin 4-monooxygenase (Photinus pyralis) (P08659 whole entry, looked up): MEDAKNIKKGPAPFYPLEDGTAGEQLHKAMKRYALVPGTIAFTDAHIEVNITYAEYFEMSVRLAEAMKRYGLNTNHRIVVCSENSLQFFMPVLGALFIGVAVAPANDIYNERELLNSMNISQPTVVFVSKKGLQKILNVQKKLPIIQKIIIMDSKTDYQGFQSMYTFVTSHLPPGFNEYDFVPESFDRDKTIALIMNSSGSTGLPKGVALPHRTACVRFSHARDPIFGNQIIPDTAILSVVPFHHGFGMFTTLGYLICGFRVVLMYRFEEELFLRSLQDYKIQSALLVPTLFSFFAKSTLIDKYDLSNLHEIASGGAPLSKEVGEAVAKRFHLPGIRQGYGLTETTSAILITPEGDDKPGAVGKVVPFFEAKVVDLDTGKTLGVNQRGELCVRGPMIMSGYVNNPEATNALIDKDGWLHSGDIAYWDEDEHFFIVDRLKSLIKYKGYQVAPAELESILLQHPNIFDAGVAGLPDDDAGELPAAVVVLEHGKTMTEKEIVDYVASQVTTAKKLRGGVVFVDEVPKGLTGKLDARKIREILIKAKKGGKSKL
Chain of Albumin (Bos taurus) (P02769 whole entry, looked up): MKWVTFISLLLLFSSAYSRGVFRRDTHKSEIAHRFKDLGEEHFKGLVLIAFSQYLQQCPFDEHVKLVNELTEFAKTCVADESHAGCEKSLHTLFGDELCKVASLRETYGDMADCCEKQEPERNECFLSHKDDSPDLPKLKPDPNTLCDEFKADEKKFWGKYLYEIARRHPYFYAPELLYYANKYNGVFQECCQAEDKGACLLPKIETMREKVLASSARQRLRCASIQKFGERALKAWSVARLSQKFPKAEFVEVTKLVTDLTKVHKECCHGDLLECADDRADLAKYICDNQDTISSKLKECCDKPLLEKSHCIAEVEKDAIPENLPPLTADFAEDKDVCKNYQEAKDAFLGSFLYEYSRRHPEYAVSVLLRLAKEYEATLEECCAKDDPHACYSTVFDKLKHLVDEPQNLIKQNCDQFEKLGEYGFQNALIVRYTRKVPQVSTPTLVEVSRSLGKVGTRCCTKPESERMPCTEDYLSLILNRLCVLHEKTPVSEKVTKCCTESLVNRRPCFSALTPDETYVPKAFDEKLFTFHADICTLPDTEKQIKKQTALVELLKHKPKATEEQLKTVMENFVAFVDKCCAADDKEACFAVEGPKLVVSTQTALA
Chain of Follistatin (Homo sapiens) (P19883 whole entry, looked up): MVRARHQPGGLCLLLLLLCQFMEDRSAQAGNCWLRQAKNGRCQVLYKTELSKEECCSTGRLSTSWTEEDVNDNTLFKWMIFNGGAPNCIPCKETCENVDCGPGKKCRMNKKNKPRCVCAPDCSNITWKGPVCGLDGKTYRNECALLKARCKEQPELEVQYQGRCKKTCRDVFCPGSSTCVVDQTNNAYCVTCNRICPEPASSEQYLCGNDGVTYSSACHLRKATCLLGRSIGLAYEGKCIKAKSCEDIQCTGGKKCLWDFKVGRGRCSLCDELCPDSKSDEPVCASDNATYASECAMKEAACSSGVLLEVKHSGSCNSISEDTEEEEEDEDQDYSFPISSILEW
Chain of Fibroblast growth factor 2 (Homo sapiens) (P09038 whole entry, looked up): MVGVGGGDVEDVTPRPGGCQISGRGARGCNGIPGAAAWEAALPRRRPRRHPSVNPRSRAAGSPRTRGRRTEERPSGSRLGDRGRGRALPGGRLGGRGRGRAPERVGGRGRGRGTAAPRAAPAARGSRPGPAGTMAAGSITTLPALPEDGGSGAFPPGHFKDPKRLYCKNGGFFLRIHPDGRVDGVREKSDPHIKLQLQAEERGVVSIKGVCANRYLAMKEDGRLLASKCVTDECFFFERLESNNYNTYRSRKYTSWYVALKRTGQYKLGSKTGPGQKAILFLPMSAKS

As to `O=C1c2ccccc2[C@](Cc2ccccc2I)(C(=O)NCC(F)(F)F)[C@H](c2ccc(CO)cc2)N1Cc1ccccc1Cl`, the composite z-score was 0.83 with Albumin (Bos taurus); 0.0445 in test [2]; -0.0811 in test [3]; 0.596 in [4]; 2.04 in test [5]; 1.42 in test [6]. For the same compound, the composite z-score in the test with Sam68 (KHDRBS1) is 1.29; in test [7], -0.466; in [8] it was 1.09; in [9], -0.176; in test [10], 1.19; in test [11] it was 1.22. Moreover, the composite z-score in test [12] turned out to be 0.722; in [13] it was 1.1; in test [14] it was 0.138; in the test with Lefty1, 0.883; in test [16], 0.549. The composite Z-score in [1] was -0.228 (inactive). Besides, the figures for the z-score in [15] and in test [17] were 0.423 and 0.406 (inactive), respectively.

`[N-]=[N+]=Nc1ccccc1[C@@H]1OC(c2ccc(OCCCO)cc2)=N[C@]1(CCS(=O)(=O)c1ccccc1)C(N)=O`: the composite z-score with Albumin (Bos taurus) was 0.935; in test [2], 0.308; in test [3] it was 0.125; in [4] it was 0.438; in test [5], 2.02; in test [6], 1.66. Further, the composite z-score with Sam68 (KHDRBS1) is 1.29; in test [7], -0.227; in test [8], 1.16; in test [9], 0.712; in test [10] it was 1.23; in [11], 0.203. Also, the composite z-score in [12] is 1.02; in [13], 1.28; in test [14] it was 0.423; in the test on Lefty1, -0.411; in test [16] it was 0.881. In addition, the composite Z-score in test [1] was 0.185 (inactive). The z-score in [15] is -0.995; in test [17] it was -13.5 (active).

As for `CC(=O)n1cc(C(O)C2C=CC3C(=O)N(c4ccccc4)C(=O)C3N2Nc2ccc([N+](=O)[O-])cc2)c2ccccc21` (stereo not given), the composite z-score was found to be 0.932 in the test with Albumin (Bos taurus); 0.0159 in [2]; 0.386 in test [3]; 0.778 in [4]; 2.22 in [5]; 1.33 in test [6]. Moreover, the composite z-score is 1.34 in the test on Sam68 (KHDRBS1); -1.4 in test [7]; 0.823 in [8]; 3.33 in [9]; 0.981 in test [10]; 0.457 in [11]. The composite z-score in [12] is 0.916; in test [13], 0.347; in test [14] it was -0.105; with Lefty1, -0.719; in test [16] it was 1.45. For the same compound, the composite Z-score in test [1] is 0.406 (inactive). The z-score in [15] is -1.02; in test [17], 1.08 (inactive).

For `COC(=O)[C@@]1(Cc2ccc(OC)cc2)[C@H]2c3cc(C(=O)N(C)C)n(CCc4ccccn4)c3C[C@H]2CN1C(=O)c1ccccc1`, the composite z-score with Albumin (Bos taurus) amounted to 0.928; in test [2], 1.28; in test [3], 0.689; in [4] it was 0.461; in test [5], 1.06; in [6], 0.272. Besides, the composite z-score in the test with Sam68 (KHDRBS1) is 0.221; in test [7], -0.764; in [8] it was -0.138; in test [9] it was 0.429; in test [10] it was 0.815; in test [11] it was 0.933. Besides, the composite z-score in [12] was -1.04; in test [13], 0.0679; in [14], -0.162; in the test with Lefty1 it was -0.919; in [16], 0.698. Further, in test [1], the composite Z-score was -0.0712 (inactive). The z-score in [15] was -0.267; in test [17], 1.49 (inactive).

Take `COc1ccc(/C=C/C=O)cc1`: the composite z-score with Albumin (Bos taurus) was -0.85; in [2], -0.0032; in [3], -0.0468; in test [4], -0.206; in test [5] it was -0.513; in test [6], 0.0998. The composite z-score in the test on Sam68 (KHDRBS1) is -0.235; in test [7] it was 0.309; in test [8], -0.415; in [9], 0.0874; in test [10], -0.238; in [11], -0.0113. For the same compound, the composite z-score in [12] was -1.76; in [13], 0.853; in test [14], 0.138; with Lefty1, 0.321; in test [16], -0.367. For the same compound, in [1], the composite Z-score is -0.174 (inactive). The z-score in [15] is 0.769; in test [17], -0.756 (inactive).

Turning to `O=C1C[C@]2(c3ccc([N+](=O)[O-])cc3)C(=O)N(CC(F)(F)F)c3cc(CO)ccc3[C@H]2N1C1CCCCC1`, the composite z-score is -0.749 in the test with Albumin (Bos taurus); -0.125 in [2]; -0.112 in test [3]; -0.634 in test [4]; 0.0971 in [5]; 0.206 in [6]. Moreover, the composite z-score was -0.686 with Sam68 (KHDRBS1); -1.26 in test [7]; -0.546 in test [8]; -1.55 in test [9]; -0.15 in [10]; 0.114 in [11]. In addition, the composite z-score is -0.603 in [12]; -1.13 in test [13]; -0.808 in test [14]; -1.44 in the test with Lefty1; -0.288 in test [16]. Besides, the composite Z-score in [1] is -0.0774 (inactive). Moreover, the z-score in test [15] is 0.673; in test [17], -1 (inactive).

`COC(=O)[C@H](Cc1ccccc1)N[C@@H](/C=C/C1CC1)[C@H](O)Cc1ccccc1`: the composite z-score in the test with Albumin (Bos taurus) was 0.0881; in test [2], -0.246; in test [3], -0.244; in [4] it was 0.209; in test [5] it was -0.255; in [6], 0.0885. Moreover, the composite z-score is -0.0844 in the test on Sam68 (KHDRBS1); -0.0635 in test [7]; 0.65 in test [8]; -0.477 in test [9]; -0.236 in [10]; -0.415 in test [11]. The composite z-score in test [12] is 0.475; in test [13] it was -0.405; in [14], -0.489; with Lefty1 it was -0.21; in test [16], 0.319. Further, the composite Z-score in [1] is -0.16 (inactive). Further, the figures for the z-score in [15] and in test [17] were -0.349 and 0.702 (inactive), respectively.

As for `COC(=O)[C@@]1(Cc2ccccc2)[C@H]2c3cc(C(=O)N4CCCC4)n(Cc4ccc(S(C)(=O)=O)cc4)c3C[C@H]2CN1C(=O)c1ccccc1`, the composite z-score with Albumin (Bos taurus) was 1.12; in test [2], 0.511; in [3], -0.173; in [4], 0.902; in test [5], 1.92; in test [6] it was 0.559. Also, the composite z-score in the test on Sam68 (KHDRBS1) was 1.29; in [7], -0.832; in [8], 0.978; in test [9] it was 1.27; in test [10], 1.27; in test [11] it was 2.05. Also, the composite z-score in [12] was 1; in test [13], 1.03; in [14], -0.771; in the test on Lefty1, -0.07; in test [16] it was 1.08. In addition, in test [1], the composite Z-score was 0.971 (inactive). The z-score was 0.687 in test [15] and 1.3 (inactive) in test [17].
